Among all 330,000 compounds or so, about 1,900 (0.58%) were called active. Not shown: some 4% with an inconclusive outcome. Only a sample is shown. Potency and affinity values are given separately. A number with no mark means an inactive call. Cut-off read from the data, not from the text of the source: inconclusive = inhibition above about 70% without an active follow-up result; inactive = below that.
Assay: M. tuberculosis growth inhibition, HTS (AID 449762);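 note: bacterial growth assessed after seven days of incubation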
Conditions: M. tuberculosis H37Rv growth inhibition, 7H9 media; at 25 µM; stronger effect = higher value
For `CC(C)(C)c1ccc(C(=O)NCC(=O)OCC(=O)N2CCN(S(=O)(=O)c3ccc(Cl)cc3)CC2)cc1`, the inhibition was 8.58%.
Molecule `Cc1ccc(S(=O)(=O)NCc2ccc(C(=O)NCCCN3CCN(C)CC3)cc2)cc1` has an inhibition of -4.79%.
Work on `CC(=O)Nc1ccc(S(=O)(=O)NCc2ccc(C(=O)NCCCN3CCC(C)CC3)cc2)cc1` yielded an inhibition of 2.04%.
For `N/C(=N\OC(=O)c1cnn(-c2ccccc2)c1C(F)(F)F)c1cc(C(F)(F)F)cc(C(F)(F)F)c1`, the inhibition was 9.61%.
With `COc1cc(C2/C(=C(\O)c3ccc4c(c3)OCCO4)C(=O)C(=O)N2Cc2ccco2)ccc1O` (stereo not given) the inhibition was -4.18%.
`O=C(OCc1nc2ccccc2s1)c1ccco1` gave an inhibition of 53.7%.
Work on `CSCc1ccc(C(=O)OCc2nc3ccccc3s2)o1` yielded an inhibition of 65.8%.
In the case of `CC(=O)C1=C(O)C(=O)N(c2ccc(Br)cc2)C1c1cccc([N+](=O)[O-])c1` (stereo not given), the inhibition is reported as -1.11%.
Work on `O=C(CS(=O)CC(=O)Nc1cnc2ccccc2c1)Nc1ccc(Cl)cc1` (stereo not given) yielded an inhibition of 47%.
`CCOc1ccc(NC(=S)NC23CC4CC(CC(C4)C2)C3)cc1` showed an inhibition of -20.5%.
Work on `CSc1nsc(SC)c1C(=O)OCC(F)(F)F` yielded an inhibition of -1.41%.
Work on `CCN(CC)C(=O)CN1CCC(c2nc3cc(C)c(C)cc3[nH]2)CC1` yielded an inhibition of -1.85%.
With `CCN1CCN(CC2COc3ccccc3O2)CC1` (stereo not given) the inhibition was -2.32%.
In the case of `CCC(C)N1C(=O)CCC1C(=O)NCCc1ccc(Cl)cc1` (stereo not given), the inhibition is reported as 5.11%.
With `CCCCOc1ccc(CC2CCC(=O)NC2=O)cc1` (stereo not given) the inhibition was 12.4%.
Work on `CCOc1ccc(C(C)(C)C)cc1S(=O)(=O)n1nc(C)cc1C` yielded an inhibition of -3.62%.
With `O=C(/C=C/c1ccccc1)Oc1ccc(C(=S)N2CCOCC2)cc1` the inhibition was 13.4%.
For `COc1cc(C(=S)N2CCOCC2)ccc1OC(=O)/C=C/c1ccco1`, the inhibition was 5.25%.
`CN(C)S(=O)(=O)c1ccc(Nc2ccc(-c3ccc4c(c3)OCCO4)nn2)cc1` showed an inhibition of 2.53%.
Molecule `CN(C(=O)c1cccc(NC(=O)c2ccccc2)c1)C1CCCCC1` has an inhibition of -5.84%.
Work on `CCOc1ccc(-c2nn3c(-c4ccc(F)cc4)nnc3s2)cc1` yielded an inhibition of 0.65%.
For `COc1ccc(-c2nn3c(-c4ccccc4)nnc3s2)cc1`, the inhibition was 36.9%.
For `COc1ccccc1OCC(=O)N/N=C1/C=C(C)CC1`, the inhibition was 8.93%.
Molecule `O=C(c1ccc(CNc2c(N3CCCC3)c(=O)c2=O)cc1)N1CCN(C2CCCCC2)CC1` has an inhibition of 38.8%.
In the case of `Cc1ccc(CNC(=O)c2ccc(CNc3c(N4CCCC4)c(=O)c3=O)cc2)cc1`, the inhibition is reported as -5.18%.
`COc1ccc(CNC(=O)C2CCC(CNc3c(N4CCOCC4)c(=O)c3=O)CC2)cc1` (stereo not given) showed an inhibition of -8.95%.
In the case of `COc1cc(NC(=O)c2ccc(CNc3c(N4CCOCC4)c(=O)c3=O)cc2)cc(OC)c1`, the inhibition is reported as -10.6%.
`CC(C)C[C@H]1CNC(=O)C(=O)N1C[C@H](C)NC(=O)Cc1ccccc1` gave an inhibition of -3.35%.
In the case of `N#Cc1cccc(C(=O)N(CCc2ccccc2)Cc2cccs2)c1`, the inhibition is reported as 2.88%.
In the case of `Cc1cc(NC(=O)CN(C)CC(=O)Nc2ccc(F)c(F)c2F)no1`, the inhibition is reported as -14.5%.
With `O=c1nc2n(c3ccc(Br)cc13)CCS2` the inhibition was 14%.
`N#Cc1c(-c2ccc(Br)cc2)nc2n(c1=O)CCCS2` showed an inhibition of -5.36%.
`CC(C)n1nnnc1-c1ccc(Cl)cc1` showed an inhibition of -5.7%.
`N#Cc1ccc(C23OCCN2CCn2c3c3ccccc3[n+]2[O-])cc1` (stereo not given) showed an inhibition of 21.6%.
Molecule `Cc1ccc(C23OCCN2CCn2nc4ccccc4c23)cc1` (stereo not given) has an inhibition of -9.54%.
In the case of `O=C(Nc1sc2c(c1C(=O)NC1CC1)CCCCCC2)c1ccco1`, the inhibition is reported as -5.06%.
Work on `c1cncc(C2CC(c3cccs3)n3ncnc3N2)c1` (stereo not given) yielded an inhibition of -8.25%.
For `Cc1ccc2nc(/C(C#N)=C/c3ccc(O)c(O)c3)[nH]c2c1`, the inhibition was 0.8%.
Molecule `Cc1ccc2nc(/C(C#N)=C/c3ccccc3C(=O)O)[nH]c2c1` has an inhibition of -0.89%.
Molecule `CCc1ccccc1NC(=O)CNC(=O)c1n[nH]c(=O)c2ccccc12` has an inhibition of -6.75%.
With `C=C[C@@H]1c2cc(C)ccc2N(S(=O)(=O)c2ccc(C)cc2)[C@H](c2ccccc2)C1(C#N)C#N` the inhibition was -12.5%.
In the case of `COc1cc(C)ccc1OCCOc1c(C)cccc1Cl`, the inhibition is reported as 62.7%.
In the case of `COc1cc(C)ccc1OCCOc1c(Cl)cc(Cl)cc1Cl`, the inhibition is reported as -4.9%.
`CC(C)Oc1ccc(C(=O)NC(Cc2c[nH]c3ccccc23)C(=O)NN)cc1` (stereo not given) showed an inhibition of 3.03%.
In the case of `CC(C)NC(=O)c1cnc(N2CCN(c3ccccn3)CC2)c2ccccc12`, the inhibition is reported as -4.73%.
Work on `Cc1cc(Br)ccc1NC(=O)CN1CCN(c2ccccn2)CC1` yielded an inhibition of -1.24%.
Work on `COc1ccccc1C(=O)Nc1ccc(Cc2ccncc2)cc1` yielded an inhibition of -0.58%.
For `COc1ccc(Br)cc1C(=O)Nc1ccc(Cc2ccncc2)cc1`, the inhibition was -1.26%.
`O=C(NCCc1ccc(Cl)cc1)C1CCCN(c2ncnc3c2nc2n3CCCCC2)C1` (stereo not given) gave an inhibition of 29.1%.
Molecule `CC1CCCN(C(=O)c2ccc(-c3ccccc3Cl)o2)C1` (stereo not given) has an inhibition of 27.8%.
With `NC(=O)C1CCN(C(=O)c2ccc(-c3ccccc3Cl)o2)CC1` the inhibition was -1.57%.
Work on `COCc1cc(C)nc(SCC[N+](C)(C)CC(=O)Nc2cccc(C)c2)c1C#N` yielded an inhibition of 10.4%.
For `NNc1nc2c(-c3ccc(Cl)cc3)nnn2c2ccccc12`, the inhibition was -3.53%.
`CNc1nc2c(-c3ccc(Cl)cc3)nnn2c2ccccc12` gave an inhibition of 8.01%.
`CCC(C)CCN1C(Nc2ccccc2)=NC[C@@H]1CC(C)C` (stereo not given in full) showed an inhibition of -0.75%.
Molecule `CN1C(C(=O)N2CCC3(CC2)OCCO3)=CC(c2ccc(F)cc2)=NS1(=O)=O` has an inhibition of 1.76%.
Molecule `Cc1nonc1OCCNc1ccc([N+](=O)[O-])c2cccnc12` has an inhibition of 2.82%.
`Cc1nonc1OCCNCCNc1ccccc1[N+](=O)[O-]` gave an inhibition of 5.53%.
`C#CCOCCOCCOCCNc1nc(N2CCN(C(=O)[C@H](CCC(=O)O)n3cc(C(N)Cc4ccc(O)cc4)nn3)CC2)nc(N2CCN(C(=O)[C@H](Cc3cc4ccccc4[nH]3)n3cc(C(N)CC(C)C)nn3)CC2)n1` (stereo not given in full) showed an inhibition of -1.44%.
Molecule `C#CCOCCOCCOCCNc1nc(N2CCN(C(=O)C(CCC(=O)O)n3cc(C(N)CC(C)C)nn3)CC2)nc(N2CCN(C(=O)C(Cc3cc4ccccc4[nH]3)n3cc(C(N)Cc4ccc(O)cc4)nn3)CC2)n1` (stereo not given) has an inhibition of 2.57%.
